Experimental data from ChEMBL document CHEMBL3988442, “University of Dundee, Small-Polar-MMV Screening Library” (2021).

Biological target: T1, Methionyl-tRNA synthetase, putative (Leishmania donovani (strain BPK282A1)) (UniProt E9BF75)
T1 sequence (whole entry): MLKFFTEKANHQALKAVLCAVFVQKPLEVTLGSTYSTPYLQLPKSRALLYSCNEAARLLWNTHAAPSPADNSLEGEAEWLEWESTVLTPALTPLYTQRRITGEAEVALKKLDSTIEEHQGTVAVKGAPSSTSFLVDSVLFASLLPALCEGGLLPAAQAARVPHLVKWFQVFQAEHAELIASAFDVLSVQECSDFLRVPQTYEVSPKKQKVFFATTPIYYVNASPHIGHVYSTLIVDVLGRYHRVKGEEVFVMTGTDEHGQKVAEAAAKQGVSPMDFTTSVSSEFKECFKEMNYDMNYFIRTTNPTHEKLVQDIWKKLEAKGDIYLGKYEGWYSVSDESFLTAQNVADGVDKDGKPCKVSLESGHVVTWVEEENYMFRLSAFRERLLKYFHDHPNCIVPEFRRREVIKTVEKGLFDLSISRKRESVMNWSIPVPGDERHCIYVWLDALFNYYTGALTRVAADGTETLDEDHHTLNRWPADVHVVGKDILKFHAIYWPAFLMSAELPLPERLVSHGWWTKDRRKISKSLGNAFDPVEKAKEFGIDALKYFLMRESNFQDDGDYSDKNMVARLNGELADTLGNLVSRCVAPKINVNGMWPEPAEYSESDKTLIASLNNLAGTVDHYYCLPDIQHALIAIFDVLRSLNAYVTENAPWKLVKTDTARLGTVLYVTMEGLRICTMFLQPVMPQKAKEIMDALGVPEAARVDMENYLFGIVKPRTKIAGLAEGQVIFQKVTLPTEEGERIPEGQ
Assay: Leishmania donovani Methionine tRNA synthetase (LdMetRS):v7. Dose response assay
Type: functional
Parameters: conc 80 nM, time 150 minutes

## COc1cc(NC(=O)c2cccc3cccnc23)c(OC)cc1Cl
MAX_EFFECT 3.703703704
  PXC50: < 4

## Clc1cc(Cl)cc(CNCc2ccncc2)c1
MAX_EFFECT 36.1376673
  PXC50: < 2.7

## Cn1ncc2c(NCCO)nc(NCCS(=O)(=O)N3CCOCC3)nc21
MAX_EFFECT 23.12138728
  PXC50: < 4

## OCCCNc1ccnc(Cl)n1
MAX_EFFECT 7.32177264
  PXC50: < 4

## C[C@@H](CO)Nc1nc(Nc2ccc(F)c(F)c2)nc2c1cnn2C
BOTTOM 0.900407202, HILLSLOPE 1.012545194, MAX_EFFECT 78.11320755, TOP 96.15766895
  PXC50: 4.67

## Clc1cc(Cl)cc(NCc2cccnc2)c1
BOTTOM -6.720584862, HILLSLOPE 0.561777258, MAX_EFFECT 60.61185468, TOP 100.0
  PXC50: 3.18

## NS(=O)(=O)c1cccnc1Nc1ccc(F)cc1
MAX_EFFECT 1.518026565
  PXC50: < 4

## COc1ccccc1NC(=O)Nc1c[n+]([O-])ccc1OC
MAX_EFFECT 3.018867925
  PXC50: < 4

## Clc1cc(Cl)cc(NCCc2ccccc2)c1
MAX_EFFECT 9.751434034
  PXC50: < 2.7

## COc1ccncc1NC(=O)N1CCOc2ccccc21
MAX_EFFECT 6.037735849
  PXC50: < 4

## OCCCNc1ccnc(Nc2ccc(F)c(F)c2)n1
BOTTOM 8.063501062, HILLSLOPE 0.925044522, MAX_EFFECT 61.50943396, TOP 93.0681126
  PXC50: 4.25

## Cn1ncc2c(NC3CCOC3)nc(Nc3ccc(F)c(F)c3)nc21 (configuration not stated)
BOTTOM 7.395126545, HILLSLOPE 0.941646955, MAX_EFFECT 86.79245283, TOP 90.65244752
  PXC50: 5.1

## Cn1ncc2c(NCCO)nc(NCCCO)nc21
MAX_EFFECT 7.543520309
  PXC50: < 4

## CN(CCO)c1nc(NCCO)c2cnn(C)c2n1
MAX_EFFECT 9.248554913
  PXC50: < 4

## Cn1ncc2c(NCCO)nc(NC3CCOCC3)nc21
MAX_EFFECT 17.34104046
  PXC50: < 4

## Cn1ncc2c(N3CCCCC3)nc(Nc3ccccc3)nc21
MAX_EFFECT 27.40740741
  PXC50: < 4

## Cn1ncc2c(NCCO)nc(N3CCOCC3)nc21
MAX_EFFECT 5.69259962
  PXC50: < 4

## Clc1cc(Cl)cc(CNCc2ccc3[nH]ncc3c2)c1
BOTTOM 1.106249154, HILLSLOPE 1.041028332, MAX_EFFECT 65.20076482, TOP 65.36183651
  PXC50: 3.99

## Oc1ccccc1-c1nc(Nc2ccccc2Cl)c2ccccc2n1
MAX_EFFECT 30.74074074
  PXC50: < 4

## CN1CCn2cc/c(=N\c3ccc(F)c(F)c3)nc21
MAX_EFFECT 18.13084112
  PXC50: < 4

## Cn1ncc2c(NCCO)nc(NCCn3cccn3)nc21
MAX_EFFECT 36.99421965
  PXC50: < 4

## CN(CCO)c1nccc(Nc2ccc(F)c(F)c2)n1
MAX_EFFECT 7.663551402
  PXC50: < 4

## Clc1cc(Cl)cc(CNCC2CCOCC2)c1
MAX_EFFECT 17.78202677
  PXC50: < 2.7

## O=c1nc(NCCCNC2CCOc3c(Cl)cc(Cl)cc32)[nH]c2ccccc12 (configuration not stated)
BOTTOM 1.104460677, HILLSLOPE 1.218727258, MAX_EFFECT 102.5925926, TOP 101.9327021
  PXC50: 6.05

## CN(CCO)c1nccc(Cl)n1
MAX_EFFECT 5.046728972
  PXC50: < 4

## CN(C)c1nc(NCCO)c2cnn(C)c2n1
MAX_EFFECT 10.24667932
  PXC50: < 4

## CCn1c(NC(=O)Nc2ccccc2OC)nc2ccccc21
MAX_EFFECT 1.111111111
  PXC50: < 4

## COc1cc(Nc2ncccc2S(N)(=O)=O)cc(C(F)(F)F)c1
MAX_EFFECT 0.199600798
  PXC50: < 4

## NS(=O)(=O)c1cccnc1Nc1cncnc1
MAX_EFFECT 8.518518519
  PXC50: < 4

## C[C@@H](CO)Nc1nccc(Nc2ccc(F)c(F)c2)n1
MAX_EFFECT 2.697495183
  PXC50: < 4

## OCCCNc1ccnc(Nc2cccc(F)c2)n1
MAX_EFFECT 28.51637765
  PXC50: < 4

## NS(=O)(=O)c1cccnc1Nc1cc(C(=O)O)cc(C(F)(F)F)c1
MAX_EFFECT 6.165703276
  PXC50: < 4

## C[C@H](CO)Nc1nccc(Nc2ccc(F)c(F)c2)n1
MAX_EFFECT 6.165703276
  PXC50: < 4

## COc1cc(NC(=O)c2cccs2)c2ncccc2c1
MAX_EFFECT 11.11111111
  PXC50: < 4

## Clc1cc(Cl)cc(NCc2ccc3[nH]ncc3c2)c1
MAX_EFFECT 28.48948375
  PXC50: < 2.7

## Cn1ncc2c(NC3COC3)nc(Nc3ccc(F)c(F)c3)nc21
MAX_EFFECT 2.264150943
  PXC50: < 4

## CN(c1nc(NCCO)c2cnn(C)c2n1)C1CCS(=O)(=O)C1 (configuration not stated)
MAX_EFFECT 9.248554913
  PXC50: < 4

## Cc1cnn(C)c1CNc1cc(Cl)cc(Cl)c1
MAX_EFFECT 23.51816444
  PXC50: < 2.7

## Cc1cccc(Nc2ncccc2S(N)(=O)=O)c1
MAX_EFFECT 4.448742747
  PXC50: < 4

## CN(CCO)c1ccnc(Nc2ccc(F)c(F)c2)n1
BOTTOM 0.294483603, HILLSLOPE 0.87168646, MAX_EFFECT 90.28037383, TOP 97.37088088
  PXC50: 5.27

## Clc1cc(Cl)cc(NCc2ccccn2)c1
BOTTOM 0.466583915, HILLSLOPE 0.636268233, MAX_EFFECT 51.05162524, TOP 100.0
  PXC50: 2.71

## OCCNc1ccnc(Nc2ccc(F)c(F)c2)n1
BOTTOM 2.684604701, HILLSLOPE 0.866541634, MAX_EFFECT 62.24299065, TOP 102.5858947
  PXC50: 4.2

## Clc1cc(Cl)cc(CNCc2ccc3[nH]ccc3c2)c1
BOTTOM 7.303470977, HILLSLOPE 1.421171765, MAX_EFFECT 85.85086042, TOP 90.87319761
  PXC50: 4.04

## Clc1cc(Cl)cc(NCc2ccncc2)c1
BOTTOM -1.202484297, HILLSLOPE 0.574759938, MAX_EFFECT 66.34799235, TOP 100.0
  PXC50: 3.3

## Clc1cc(Cl)cc(NCc2ncc[nH]2)c1
BOTTOM -1.539697056, HILLSLOPE 1.029999783, MAX_EFFECT 60.61185468, TOP 100.0
  PXC50: 2.93

## Clc1cc(Cl)cc(NCc2c[nH]cn2)c1
BOTTOM -1.936831904, HILLSLOPE 1.590281355, MAX_EFFECT 96.5583174, TOP 100.0
  PXC50: 3.41

## CN(CCO)c1ccnc(Nc2cccc(C(F)(F)F)c2)n1
BOTTOM -8.924411722, HILLSLOPE 0.906080231, MAX_EFFECT 87.09055877, TOP 92.74987259
  PXC50: 5.38

## COc1ccccc1NC(=O)Nc1cccc(O)c1
MAX_EFFECT 2.803738318
  PXC50: < 4

## NS(=O)(=O)c1cccnc1Nc1cccc(O)c1
MAX_EFFECT 3.333333333
  PXC50: < 4

## Cn1ncc2c(NCCO)nc(NCc3ccccc3)nc21
MAX_EFFECT 4.528301887
  PXC50: < 4

## COc1ccccc1NC(=O)Nc1cnccc1OC
MAX_EFFECT 4.905660377
  PXC50: < 4

## C[C@H](CO)Nc1ccnc(Cl)n1
MAX_EFFECT 5.046728972
  PXC50: < 4

## NS(=O)(=O)c1cccnc1Nc1ccc(O)cc1
MAX_EFFECT 5.185185185
  PXC50: < 4

## CC(C)Nc1nc(NCCO)c2cnn(C)c2n1
MAX_EFFECT 5.313092979
  PXC50: < 4

## COc1ccccc1NC(=O)Nc1cc(C(=O)O)ccc1OC
MAX_EFFECT 5.794392523
  PXC50: < 4

## COC(=O)c1ccc(OC)c(NC(=O)Nc2ccccc2OC)c1
MAX_EFFECT 5.794392523
  PXC50: < 4

## N#Cc1c(N)nc(-c2ccccc2)nc1C(F)(F)F
MAX_EFFECT 6.666666667
  PXC50: < 4

## COC(=O)c1ccc(OC)c(NC(=O)N2CCCc3ccccc32)c1
MAX_EFFECT 6.79245283
  PXC50: < 4

## NS(=O)(=O)c1cccnc1NC1CCCCC1
MAX_EFFECT 6.986027944
  PXC50: < 4

## NS(=O)(=O)c1cccnc1NC1CCCC1
MAX_EFFECT 6.986027944
  PXC50: < 4

## CCn1c(NC(=O)Nc2ccccc2C)nc2ccccc21
MAX_EFFECT 7.777777778
  PXC50: < 4

## COc1ccc(OC)c(NC(=O)N2CCOc3ccc(C)cc32)c1
MAX_EFFECT 7.777777778
  PXC50: < 4
